# An excerpt weighted towards active compounds, which were near 19% of everything screened.
# HT1080 IDH1KD tx = qHTS for induction of synthetic lethality in tumor cells producing 2HG: qHTS for the HT-1080-IDH1KD cell line; HT-1080 IDH1 knockdown viability, ATP luminescence, 48 h; Potency, µM (titrated, usually from 46.1 µM), for inactives: at the top dose activity, negative = toxicity, hits mostly cytotoxic; hit rate 2% among 360,000; AID 686971, 2013;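 also: potency is read from the fitted curve at half-maximal effect; 0% = DMSO wells and -100% = cell-free medium wells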
#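 IDH1KD HT-1080 cells, 750/well, RPMI + 5% FBS; compound pinned after 2 h settling; 48 h, 37 °C; CellTiter-Glo luminescence; % activity normalised to DMSO and no-cell wells; curves fitted, classed by r2 and efficacy.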
# IL-1B inflam inh = qHTS for Inhibitors of Inflammasome Signaling: IL-1-beta AlphaLISA Primary Screen; THP-1 LPS/ATP IL-1B secretion, AlphaLISA, 16 h; hits give low values; activity change, % at 57.5 µM; AID 743279, 2014; hit rate 4.7% among 360,000; in the data active = activity change below about -50%; inconclusive = mostly about -30% to -49%
#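 Secreted IL-1B measured by AlphaLISA bead assay after 16 h compound exposure of THP-1 cells; compounds (final up to 57.5 uM) added 1 h before LPS (250 ng/mL) and ATP (1.25 mM) stimulation; lower signal means less secretion.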
# HT1080NT lethal = qHTS for induction of synthetic lethality in tumor cells producing 2HG: qHTS for the HT-1080-NT fibrosarcoma cell line; HT-1080-NT fibrosarcoma viability, CellTiter-Glo ATP luminescence, 48 h; AID 686970, 2013; Potency, µM (highest dose often 46.1 µM), for the others: at the top dose activity, negative = less viability, hits mostly cytotoxic; hit rate 1.6% among 360,000;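 also: NT is the 2HG producing partner of a matched IDH1 knockdown line; potency is read from the fitted curve at half-maximal effect; 0% = DMSO-treated cells and -100% = media-only wells without cells; nearly all actives have a fitted effect of over 55% in size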
#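 HT-1080-NT fibrosarcoma cells (2HG-overproducing), 750 cells/well in RPMI with 5% FBS, dosed after 2 h and incubated 48 h at 37C. CellTiter-Glo luminescence normalized to DMSO and no-cell wells; concentration-response curves fitted and classed.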
# DT40 TDP1 CPT = qHTS for Inhibitors of human tyrosyl-DNA phosphodiesterase 1 (TDP1): qHTS in cells in presence of CPT | AID 686979, 2013 | Potency, µM (titrated, usually from 46.2 µM), for inactives: at the highest dose activity change, negative = growth inhibition, actives largely listed as inhibitors | chicken DT40 Tdp1-/-;hTDP1 cells + 20 nM CPT, ATP luminescence, 48 h | hit rate 12% among 420,000; also: potency is read from the fitted curve at half-maximal effect; nearly all actives have a fitted effect of over 55% in size
#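 Chicken DT40 Tdp1-/- cells complemented with human TDP1, 400 cells/well, exposed to compounds plus 20 nM camptothecin for at least 48 h at 37 C; viability read as ATP content by CellTiter-Glo luminescence.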
# DT40 TDP1 no CPT = qHTS for Inhibitors of human tyrosyl-DNA phosphodiesterase 1 (TDP1): qHTS in cells in absence of CPT; DT40 Tdp1-/- hTDP1 cells, no CPT, ATP luminescence, 48 h; Potency, µM (titrated, usually from 46.2 µM), without a hit: at the top dose activity change, negative = growth inhibition, hits mostly inhibitors; hit rate 15% among 420,000; also: potency is read from the fitted curve at half-maximal effect; nearly all actives have a fitted effect of over 55% in size
#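 Camptothecin absent (DMSO only). Human TDP1-complemented DT40 knockout cells, 400 cells/well, 37 °C for minimum 48 hr; ATP measured via CellTiter-Glo, 30 min dark incubation, luminescence.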
# Active calls of the source: *; ? = inconclusive; / = no result shown; [ ] = dose if it differs, or a comment. Unless noted, calls follow the shape of the dose curve; as a rule, active = well fitted curve in the direction sought with a large enough effect; inconclusive = small, poorly fitted or top-dose-only effect, or another doubt; inactive = no such curve, though single readings can be large; an effect the other way counts as inactive or inconclusive. Unless noted, % is scaled to controls: 0 for no effect and ±100 for the full control effect.
SMILES,HT1080 IDH1KD tx,IL-1B inflam inh,HT1080NT lethal,DT40 TDP1 CPT,DT40 TDP1 no CPT
Cc1ccc(S(=O)(=O)N(C)C)cc1NC(=O)COC(=O)c1ccc2c(c1)OCCO2,-3.5%,0.0,3.4%,-23.7%,?
COc1ccc(N2CCN(Cc3nc4c(c(=O)[nH]c(=O)n4C)n3CC(C)C)CC2)cc1,/,/,/,-5.1%,-6.9%
O=C(c1ccccc1)c1ccc(Oc2ccc([N+](=O)[O-])cc2[N+](=O)[O-])cc1,11.6µM*,-95.4*,14.6µM*,?,?
Cc1cc(C)c(-n2c(SCc3nc4ccccc4s3)n[nH]c2=O)c(C)c1,-21.2%,-94.9*,-27.5%,?,29.1µM*
Cc1ccc(NC(=O)C2(c3ccccc3)CCCC2)nc1,3.1%,17.2,-0.6%,?,14.6µM*
O=C(NCCc1cccs1)Nc1nnc([C@H]2C[C@H](O)[C@@H](CO)O2)s1,3.5%,17.6,-2.8%,-11.5%,-0.8%
CC(C)CN(C(=O)COc1ccc(-c2nnco2)cc1)C1CCS(=O)(=O)C1 (stereo unspecified),13.0%,15.1,8.4%,?,1.8%
Cc1cc2cc(C(c3nnnn3Cc3ccco3)N3CCc4ccccc43)c(=O)[nH]c2cc1C (stereo unspecified),-24.6%,5.7,-16.0%,?,?
CCOc1ccc(C(=O)NCC(c2ccc3c(c2)OCO3)N2CCN(c3ccccc3F)CC2)cc1 (stereo unspecified),/,/,/,16.4µM*,20.6µM*
COc1cccc(NC(=O)N(Cc2cn(C)c3ccccc23)C2CCCCC2)c1,/,/,/,4.11µM*,7.31µM*
O=C(Nc1ccc2c(c1)OCCO2)c1cc(-c2ccccc2)nc2ccccc12,-25.4%,-19.2,-17.4%,?,23.1µM*
O=C(N1CCOCC1)N1c2ccccc2Sc2ccccc21,14.1µM*,-10.4,?,?,23.1µM*
CC(=O)Nc1ccc(S(=O)(=O)NCCSCc2ccccc2Cl)cc1,?,-7.4,-4.6%,9.2µM*,18.4µM*
S=C(NCCC1=CCCCC1)NCc1ccco1,?,-16.0,-9.5%,16.4µM*,10.3µM*
O=C(NCCCn1ccnc1)c1cccc(Cl)c1,13.5%,8.0,12.7%,25.0%,-1.2%
Cc1ccc(S(=O)(=O)Cc2cc(F)c([N+](=O)[O-])cc2[N+](=O)[O-])cc1,6.51µM*,-92.4*,2.91µM*,3.66µM*,2.91µM*
C/C(=C\c1ccco1)C1C(C#N)=C(N)Oc2n[nH]c(-c3ccc(C)cc3)c21 (stereo unspecified),?,-5.4,?,16.4µM*,?
O=C(Nc1ccc2c(c1)OCO2)c1cc2ncc(Br)cn2n1,2.9%,-6.8,7.0%,?,20.6µM*
O=C(NCCCN1CCN(c2ccccc2F)CC1)Nc1ccccc1[N+](=O)[O-],-4.1%,-28.3,1.8%,-28.6%,-7.5%
COc1cccc(-c2coc3c(C)c4oc(=O)c(CCC(=O)O)c(C)c4cc23)c1,?,-59.5*,?,1.1%[9.04 µM],?
COc1cc(CNc2ccc(N3CCCCC3)cc2)ccc1OCC(=O)NC(C)(C)C,-6.2%,-19.6,-5.6%,?,23.1µM*
CCOc1cc(/C=C2/SC(=Nc3ccccc3)N(Cc3cccnc3)C2=O)ccc1OCC#N,?,-7.5,-16.5%,16.4µM*,23.1µM*
CCOC(=O)N1CCN(S(=O)(=O)c2ccc(OCC)c3ccccc23)CC1,?,-79.7*,-6.7%,16.4µM*,23.1µM*
CCOc1ccc(/C=N/NC(=O)c2c(C)n(C)c3ccc(OC)cc23)cc1,?,26.7,?,5.17µM*,5.8µM*
O=C(NCc1ccccc1)c1ccc2c(c1)nc1n2CCOC1,/,/,/,-11.8%,-5.0%
SMILES,HT1080 IDH1KD tx,IL-1B inflam inh,HT1080NT lethal,DT40 TDP1 CPT,DT40 TDP1 no CPT
CCC(=O)N1CCc2cc(S(=O)(=O)CCC(=O)N3CCN(c4ccc(Cl)cc4)CC3)ccc21,-23.9%,-3.3,-15.0%,8.2µM*,4.11µM*
Cc1ccc(NC(=O)CSc2ccc(Br)cc2)cc1S(=O)(=O)N1CCOCC1,-4.0%,?,-29.0%,18.4µM*,25.9µM*
CC1(C(=O)Nc2ccccc2Cc2ccccc2)CCN1CCc1ccccc1 (stereo unspecified),?,8.5,?,?,?
Cc1ccc(S(=O)(=O)N2C[C@@H]3c4ccccc4N(S(=O)(=O)c4ccc(C)cc4)[C@@H]3[C@@H](C)C2CC(=O)c2ccccc2)cc1 (stereo partly specified),8.3%,-4.7,8.9%,3.8%,-3.3%
Cc1cc(C(=O)OCC(=O)Nc2ccccc2C)c(C)o1,14.2%,10.3,9.9%,0.7%,2.7%
CCc1ccc(OCC(=O)N2CCN(c3ccccn3)CC2)c(Br)c1,-3.9%,-4.7,0.0%,13µM*,?
N#Cc1cccc(C(c2nnnn2Cc2ccccc2)N2CCCC2)c1 (stereo unspecified),4.4%,6.3,0.0%,-9.3%,-11.5%
Cc1ccc(/C=C/C(=O)Nc2ccc(N(C)C)cc2)o1,-6.3%,-29.0,-0.7%,20.6µM*,?
COc1ccc(OC)c(NC(=O)C2CCCN(S(C)(=O)=O)C2)c1 (stereo unspecified),9.7%,3.7,2.0%,-12.3%,11.1%
Cc1ccc(C)c(NC(=O)CSc2nc3c(c(=O)n2C)SC(C)C3)c1 (stereo unspecified),-5.0%,22.5,-4.9%,?,?
CCC(CC)c1nnc(NC(=O)C2=NNC(=O)CC2)s1,13.6%,14.9,2.5%,3.5%,-16.8%
COc1ccc(OC)c(NC(=O)C2(C)CCN2CCOc2ccccc2)c1 (stereo unspecified),0.0%,5.1,-9.0%,23.1µM*,?
Cc1cc([N+](=O)[O-])nn1CCCC(=O)NC1CCCCC1,-0.5%,1.3,-6.8%,-8.9%,-9.7%
COc1ccc(N(C(=O)/C=C\C(=O)Nc2ccc(C)cc2)C(C(=O)NCc2ccco2)c2ccc(C)cc2)cc1 (stereo unspecified),/,/,/,6.51µM*,4.11µM*
Cc1ccc(S(=O)(=O)N[C@H](C(=O)NCC2CCC(C(=O)O)CC2)C(C)C)cc1 (stereo partly specified),12.7%,4.7,-7.5%,10.7%,0.9%
CC(C)C[C@H](NC(=O)c1nc[nH]c1C(=O)N[C@@H](CC(C)C)C(=O)OCc1ccccc1)C(=O)OCc1ccccc1,?,-5.6,?,23.1µM*,25.9µM*
C=CCN1C(c2ccccc2)=CS/C1=C(\C#N)c1nnc2n1CCCCC2,-5.4%,-17.4,4.6%,?,?
CC(C)CN(C(=O)COC(=O)Cc1c[nH]c2ccccc12)c1c(N)n(Cc2ccccc2)c(=O)[nH]c1=O,-15.5%,-8.6,-1.0%,?,-0.1%

# Assay outcomes (PubChem)
